From PubChem BioAssay
Calls of active or inactive are those of the source.

These compounds were tested against NADPH oxidase 4 (Homo sapiens) (UniProt Q9NPH5) (assay: NOX4-dependent H2O2 signal modulators, primary screen, NOX inhibitor project, cell-based, HEK293-NOX4, tetracycline-induced, Amplex Red fluorescence (AID 1160)). Conditions: 45 min, higher = more signal, called active from +8 up or from −8 down.
NADPH oxidase 4 (Homo sapiens), sequence (Q9NPH5 whole entry, looked up): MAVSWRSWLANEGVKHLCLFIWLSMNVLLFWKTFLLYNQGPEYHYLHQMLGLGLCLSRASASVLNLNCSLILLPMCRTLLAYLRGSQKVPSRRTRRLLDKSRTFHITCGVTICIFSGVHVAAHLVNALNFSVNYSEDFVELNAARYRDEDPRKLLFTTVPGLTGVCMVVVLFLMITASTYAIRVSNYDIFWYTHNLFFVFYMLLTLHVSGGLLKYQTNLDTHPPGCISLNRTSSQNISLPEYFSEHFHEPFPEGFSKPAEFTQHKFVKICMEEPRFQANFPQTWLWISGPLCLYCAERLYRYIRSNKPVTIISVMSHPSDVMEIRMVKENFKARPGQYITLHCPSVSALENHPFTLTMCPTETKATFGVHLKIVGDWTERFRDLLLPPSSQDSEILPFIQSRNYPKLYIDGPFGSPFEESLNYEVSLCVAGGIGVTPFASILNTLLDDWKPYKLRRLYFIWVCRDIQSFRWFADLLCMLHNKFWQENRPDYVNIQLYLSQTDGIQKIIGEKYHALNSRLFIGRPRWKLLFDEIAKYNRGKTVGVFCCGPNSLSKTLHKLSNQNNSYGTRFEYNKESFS

| Structure (SMILES) | z-score |
| --- | --- |
| COc1cc(CO)cc(I)c1O[C@H]1C=C(C(=O)NCCO)C[C@@H](NCc2ccccc2F)[C@@H]1O | -0.344 (inactive) |
| CCCNC(=O)[C@@]1(c2ccc([N+](=O)[O-])cc2)CC(=O)N(C2CCCCC2)[C@@H]1c1ccc(CO)cc1I | 0.187 (inactive) |
| CCOC(=CC(=O)OC)CC(O)c1cccc(Cl)c1 (stereo not given) | -0.513 (inactive) |
| Cc1ccc(S[C@]2(C(=O)NC(C)C)CC(=O)N(Cc3ccccc3C(F)(F)F)[C@@H]2c2ccc(CO)cc2I)cc1 | -3.44 (inactive) |
| CO[C@H]1O[C@H](CO)[C@@H](OC(=O)c2ccc(Br)cc2)[C@@H]2OC(=O)[C@@H](Cc3ccc4ccccc4c3)C/C=C/C[C@H](Cc3ccc4ccccc4c3)C(=O)O[C@@H]12 | 0.00292 (inactive) |
| COC(=O)[C@@]1(Cc2ccc(OC)cc2)[C@H]2c3cc(C(=O)N(C)C)n(Cc4nc5ccccc5[nH]4)c3C[C@H]2CN1C(=O)c1ccccc1 | 1.85 (inactive) |
| COCCCNC(=O)[C@]1(Cc2ccccc2N=[N+]=[N-])N=C(c2ccc(OCCCO)cc2)O[C@@H]1c1ccccc1N=[N+]=[N-] | 0.567 (inactive) |

Each compound was assayed against NADPH oxidase 5 (Homo sapiens) (UniProt Q96PH1) (assay: NOX5-dependent H2O2 signal modulators, primary screen, NOX inhibitor project, cell-based, HEK293-NOX5, Amplex Red fluorescence (AID 1161)). Conditions: HEK293-NOX5, ionomycin, 45 min, higher = more signal.
NADPH oxidase 5 (Homo sapiens), sequence (Q96PH1 whole entry, looked up): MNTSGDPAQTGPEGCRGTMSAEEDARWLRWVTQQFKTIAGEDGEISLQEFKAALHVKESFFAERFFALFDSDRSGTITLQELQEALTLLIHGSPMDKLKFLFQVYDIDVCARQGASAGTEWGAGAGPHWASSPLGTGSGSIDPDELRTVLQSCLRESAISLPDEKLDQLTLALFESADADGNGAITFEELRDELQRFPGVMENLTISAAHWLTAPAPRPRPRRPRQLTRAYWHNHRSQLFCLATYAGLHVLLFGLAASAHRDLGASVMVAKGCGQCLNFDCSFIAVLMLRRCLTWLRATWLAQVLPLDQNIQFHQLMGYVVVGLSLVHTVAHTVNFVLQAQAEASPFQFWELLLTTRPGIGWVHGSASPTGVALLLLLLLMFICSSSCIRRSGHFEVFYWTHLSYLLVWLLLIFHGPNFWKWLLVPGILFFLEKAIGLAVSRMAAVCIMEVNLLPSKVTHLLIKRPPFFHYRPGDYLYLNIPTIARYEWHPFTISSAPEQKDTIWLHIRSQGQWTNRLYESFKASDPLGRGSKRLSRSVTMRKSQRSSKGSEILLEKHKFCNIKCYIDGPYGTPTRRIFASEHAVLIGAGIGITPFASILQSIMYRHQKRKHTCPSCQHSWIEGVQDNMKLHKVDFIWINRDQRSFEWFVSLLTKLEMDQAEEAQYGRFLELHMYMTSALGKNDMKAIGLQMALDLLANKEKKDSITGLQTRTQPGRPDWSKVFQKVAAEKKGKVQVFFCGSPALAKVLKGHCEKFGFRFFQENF

| Structure (SMILES) | z-score |
| --- | --- |
| CC(C)C(=C=CC[C@H](O)c1ccc(OCCO)cc1)C[C@H](O)c1cc(Cl)cc(Cl)c1O | -1.36 |
| C=C(COC)/C(=C/C[C@@H](OC(=O)c1ccncc1)c1ccc(OCCO)cc1)c1cnc2ccccc2c1 | -1.84 |
| CC(C)CN1C(=O)[C@@]2(c3ccc([N+](=O)[O-])cc3)CC(=O)N(CC34CC5CC(CC(C5)C3)C4)[C@@H]2c2ccc(CO)cc21 | -0.986 |
| C=C(CCCC)/C(=C/C[C@@H](OC(C)=O)c1ccc(CO)o1)c1cc(C(=O)OC)ccc1OC | -1.18 |
| C=C(C(=O)CC[C@H](OC(=O)c1cccnc1)c1ccc(CO)o1)C(C)C | -0.0889 |
| CCOc1cc(C(O)C2C=CC3C(=O)N(C4CCCCC4)C(=O)C3N2Nc2ccc(OC)cc2)ccc1O (stereo not given) | -2.46 |
| CN(C)CCCNC(=O)[C@@H]1c2ccccc2C(=O)N(CC23CC4CC(CC(C4)C2)C3)[C@H]1c1ccc(CO)cc1 | -0.657 |
| NC(=O)N1C(=O)C2C(C1=O)C1C=C(CCCO)C2C(c2cccs2)N1Cc1cc2c(cc1Br)OCO2 (stereo not given) | -1.1 |
| [N-]=[N+]=NCc1ccccc1[C@H]1OC(c2ccc(OCCCO)cc2)=N[C@@]1(CCS(=O)(=O)c1ccccc1)C(N)=O | 1.78 |
| CC(C)(C)OC(=O)CC[C@]1(C(=O)O)N=C(c2ccc(OCCCO)cc2)O[C@H]1c1ccccc1 | 1.68 |
| COc1ccc([Si](C)(C)[C@@H]2[C@@H](CCO)O[C@]3(C(=O)N(Cc4cccc(N5C(=O)c6cccc7cccc5c67)c4)c4ccccc43)[C@H]2C)cc1 | 2.42 |
| COC1(C)CN(Cc2ccccc2Br)[C@H](/C=C/c2ccccc2)[C@H](Cc2ccccc2)O1 (stereo not given in full) | -0.271 |
| CN(C)C(=O)[C@@]1(Cc2ccccc2N=[N+]=[N-])COC(c2ccc(OCCCO)cc2)=N1 | -1.82 |
| CC(C)N1CC=CC23O[C@@H]4C=CCCOC(=O)C4[C@H]2C(=O)N(CCO)[C@@H]3C1=O (stereo not given in full) | 1.54 |
| C=C[C@@H](C)[C@H](OC(=O)Nc1ccc(SC)cc1)c1ccc(OCCO)cc1 | -0.18 |
| COC(=O)[C@@]1(Cc2ccc(OC)cc2)[C@H]2c3cc(C(=O)N(C)C)n(CCc4c[nH]c5ccc(O)cc45)c3C[C@H]2CN1C(=O)c1ccccc1 | 1.14 |
| COc1cc2c(cc1OC)CN(C(=O)[C@H]1[C@@H]3C(=O)O[C@@H](c4ccccc4)[C@@H](c4ccccc4)N3[C@@H](c3ccc(OCCO)cc3)[C@]13C(=O)Nc1ccc(C#CCCO)cc13)CC2 | 1.66 |
| COc1cc(CO)cc(I)c1O[C@H]1C=C(C(=O)NCCO)C[C@@H](N(CC2CCCCC2)C(=O)c2ccc(C(F)(F)F)cc2)[C@@H]1O | 0.686 |
| COC(=O)[C@@]1(Cc2ccc(F)cc2)[C@H]2c3cc(C(=O)N4CCCC4)n(CCc4c[nH]c5ccc(OC)cc45)c3C[C@H]2CN1C(=O)c1ccccc1 | -2.39 |
| COCC(=C=CC[C@H](O)c1ccc(OCCO)cc1)C[C@H](O)COCc1ccccc1 | -2.52 |
| CC=CC(O)C1C=CC2C(=O)N(C)C(=O)C2N1N1CCCCC1 (stereo not given) | -1.96 |
| [N-]=[N+]=NCc1ccccc1C[C@]1(C(=O)NCC(O)CO)N=C(c2ccc(OCCCO)cc2)O[C@H]1c1ccccc1CN=[N+]=[N-] (stereo not given in full) | -1.41 |
| NCCCCCCNC(=O)[C@H]1C[C@H]2C(=O)N[C@@H](Cc3ccccc3)C(=O)N2[C@H]1c1ccc(O)cc1 | 2.31 |
